The text below walks through data of PubChem BioAssay (NCI).

Values joined by “and” are separate entries in the source; they are usually repeats but may differ in a detail not shown here. Equal entries are not always repeated. This is part of a sample that, as a whole, favours compounds with a hit. Of some 83,000 tested, about 20% had one in any assay.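 Method: cells in 96-well plates; compound added at one concentration; 48 h incubation; percent growth measured; values under 10 scored active.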 Active and inactive are the calls of the source.

The test system of the first assay is UACC-62 melanoma. The experiment in a line: NCI-60 one-dose screen, 48 h (100 = growth as untreated, 0 = no growth, -100 = all killed). The note with it: 10 µM. The method, then:
Growth inhibition of the UACC-62 human tumor cell line is measured as a screen for anti-cancer activity. Cells are grown in 96 well plates and exposed to the test compound for 48 hours. Compounds are tested at a single concentration, which is 10^-5 M for most compounds. The reported endpoint is percent growth (GI% or GIPRCNT), where numbers from 0 - 100% represent growth inhibition, and numbers from -100% - 0 represent cell death. For example, a value of 40 represents 60% growth inhibition. A value of 0 means no net growth occurred over the course of the experiment. A value of -40 indicates 40% of cells at the beginning of the experiment died by the end of the experiment. A value of -100 means all cells are dead at the end of the experiment.
NCI-60 Human Tumor Cell Lines Screen was performed using the standard one-dose NCI protocol, which is described in more detail at https://dtp.cancer.gov/discovery_development/nci-60/default.htm.
Compounds with GIPRCNT values below 10 were considered active. Activity score was based on GIPRCNT using the following formula: […]
Score is 0 for GIPRCNT values of 100 or above, 50 for GIPRCNT values of 0, and 100 for GIPRCNT values of -100.
Consider `CC(=O)/C=C/c1ccc(OCc2ccc(Cl)cc2)cc1`, for which the growth was 95.5% (inactive).

Still in this assay, the particulars now being: 10 µM unless noted.
On to `O=C(/C=C/c1ccccc1)c1cccs1`, for which the growth is 92.9% (inactive) and 99.6% (inactive).
Still for that read-out and setting: to `O=C1/C(=C/c2ccc(F)c(F)c2)CN(C(=O)C(Cl)Cl)C/C1=C\c1ccc(F)c(F)c1` belongs -85.2% (active); to `CCCc1cc(C(N)=S)ccn1`, 108% (inactive).
Still for that read-out and setting: with `O=C(NNc1ccccc1)c1ccccc1` the figure was 29.6% (inactive) and 30.9% (inactive).
As for `CCOC(=O)CC1CSC(c2cccc(Cl)c2)=N1` (stereo not given), the growth was 101% (inactive).
For the molecule `CCCCCCNC(=O)Oc1ccc(/C(=C(/CC)Cc2ccccc2)c2ccc(OCCCN(C)C)cc2)cc1`, the growth is 94.9% (inactive).
Consider `COc1cc(Nc2nc3ccccc3cc2C(=O)Nc2ccc(F)c(F)c2)cc(OC)c1OC`, for which the growth was 12.9% (inactive).
The same measure, in the same setting: with `COc1ccc(/C=N\Nc2nc(SCC(C)C)nc(-c3ccc(OC)cc3)c2C#N)cc1` the figure was 86.1% (inactive); with `Nc1nc2ccccc2c2c(=O)c3ccc(Cl)cc3sc12`, 92.5% (inactive); with `Cn1cc(-c2csc(-c3cn(CCOC(N)=O)c4ccccc34)n2)c2cccnc21`, 72.2% (inactive).
Still for that read-out and setting: with `Nc1nc2c(s1)CCc1cn(S(=O)(=O)c3ccccc3)cc1-2` the figure was 79.4% (inactive) and 96.3% (inactive).
On the same count and under the same terms, with `Nc1ccc(S(=O)(=O)c2ccc(N)cc2)cc1` the figure was 98.7% (inactive) and 104% (inactive).
For the molecule `COc1ccc(CCNC(=O)COc2cc3c(Nc4ccc(F)c(Cl)c4)ncnc3cc2OC)cc1OC`, the growth was 95.7% (inactive).
On the same count and under the same terms, with `CCN1C(=O)/C(=c2\sc3n(c2=O)C2C(NN=3)N(CC)C(=O)N2CC)c2ccccc21` (stereo not given) the figure was 32.9% (inactive); with `C=C1CCC2C3(C)COC(c4ccc(NC(C)=O)cc4)OC3CCC2(C)C1C/C=C1/C(=O)OCC1O` (stereo not given), 81% (inactive); with `Cc1ccc(-c2nc(C#N)c(S(=O)(=O)N(C)C)o2)cc1`, 97.5% (inactive).
The same measure, in the same setting: to `N#CC1C(=O)c2ccccc2C1c1ccccc1` (stereo not given) belongs 100% (inactive) and 101% (inactive); to `Cc1ccc(C(=O)Nc2ccc(CN3CCN(C)CC3)c(C(F)(F)F)c2)cc1C#Cc1cnc(N)cc1C#N`, -38.5% (active).
On the same count and under the same terms, with `[2H]C([2H])([2H])Oc1cc(F)ccc1/C=C/C(=O)/C=C(/C=C/c1ccc(F)cc1OC([2H])([2H])[2H])OB(F)F` the figure was 20.9% (inactive); with `CC(=O)OC[C@]12CCC(C)(C)C=C1[C@H]1CC[C@@H]3[C@@]4(C)CCCNC(C)(C)[C@@H]4CC[C@@]3(C)[C@]1(C)CC2`, 34.4% (inactive); with `FC(F)(F)Sc1ccc(/C=C/c2cc(/C=C/c3ccc(SC(F)(F)F)cc3)n(-c3ccccc3)n2)cc1`, 84.5% (inactive).
For `CSc1nnc(-c2cc3c([nH]c4ccccc43)c(-c3cccc(O)c3)n2)n1-c1ccc(C)cc1`, the growth is 40.1% (inactive).
As to `CCOC(=O)CCCn1c(-c2ccccc2)cc(-c2ccccc2)c(C#N)c1=O`, the growth was 59% (inactive).
Same read-out and setting: to `O=C1C(c2c[nH]c3ccccc23)=C(c2coc3cc(Br)ccc23)C(=O)N1O` belongs 84.7% (inactive); to `COC(=O)/C=C1/SC(=Nc2ccc([N+](=O)[O-])cc2)N(CCc2c[nH]c3ccccc23)C1=O`, 51% (inactive).
Same read-out and setting: with `O=S(=O)(Nc1cc(Sc2cccc3cccnc23)c(O)c2ccccc12)c1ccc(F)cc1` the figure was -26.9% (active).
Still for that read-out and setting: with `COC(=O)c1[nH]nc(OC)c1C1(C(C#N)c2nc3ccccc3s2)CCCc2ccccc21` (stereo not given) the figure was 79.6% (inactive).
On to `N#CSc1c[nH]c2ccc(/C=C/C(=O)/C=C(/C=C/c3ccc4[nH]cc(SC#N)c4c3)OB(F)F)cc12`, for which the growth is -43% (active).
Still for that read-out and setting: with `Oc1ccccc1C=Nc1ccc(N2CCN(c3ccccc3)CC2)cc1` the figure was 95.4% (inactive); with `Nc1nc(N)c2c(n1)NC(c1ccc(Cl)cc1)CC(c1cccc(Nc3ccncc3)c1)=N2` (stereo not given), 69.2% (inactive).
For the molecule `OCCN1CCN(c2cc(-c3cccc(OC(F)(F)F)c3)nc3ccc(N4CCCC4)cc23)CC1`, the growth is 59.6% (inactive).
For `Cc1cc2nc(C(Cl)Cl)nc(-c3ccc(Cl)cc3)n2n1`, the growth was 48.5% (inactive).
The same measure, in the same setting: with `C=C(c1ccc(C(=O)O)cc1)c1cc2c(cc1C)C(C)(C)CCC2(C)C` the figure was 74.3% (inactive) and 58.7% (inactive); with `Cc1ccc(C(=O)Nc2nc3c(s2)CN(Cc2ccccc2)CC3)cn1`, 74.5% (inactive).
Still for that read-out and setting: with `C=C1CC[C@@H]2[C@](C)(COC(C)=O)[C@H](OC(C)=O)CC[C@@]2(C)[C@@H]1CC(Nc1ccc(S(=O)(=O)Nc2nccs2)cc1)C1=CCOC1=O` (stereo not given in full) the figure was 21.2% (inactive); with `[Cu+].[NH-][C@H]1C[N-]C(=O)[C@H]([C@H]2CCN=C(N)N2)[N-]C(=O)/C(=C\NC(N)=O)[N-]C(=O)[C@H](CNC(=O)C[C@@H](N)CCCN)[N-]C(=O)[C@H](CO)[N-]C1=O`, 92.1% (inactive); with `Clc1ccc2c(NCCN3CCN(c4ccnc(N5CCCC5)n4)CC3)ccnc2c1`, -29.5% (active).
Same read-out and setting: to `CCCCCCCCCCCCCCCC[N+](C)(C)CCN(Cc1ccc(OC)cc1)c1ncccn1` belongs -39.6% (active) and 19% (inactive).

Staying with this assay, now noted: 100 µM.
Regarding `CC(=O)/C=C/c1ccc(OCc2ccc(Cl)cc2)cc1`, the growth is 24.6% (inactive).
